Consider 17 molecules from the supplement of paper PMC9492666.

For one test, the system named is HCC1937. As to the kind of experiment: relative cell viability, compound + RSL3, vs DMSO (fraction of DMSO control); higher = less growth inhibition. Conditions: 72 h.
A further test concerns MDA-MB-231. Described as above. Conditions: 72 h.
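Further: breast cancer cell viability read out with the CCK-8 kit after co-treatment of each compound with the ferroptosis inducer RSL3.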

Regarding `CC[C@H](C)C(=O)O[C@H]1C[C@H](O)C=C2C=C[C@H](C)[C@H](CC[C@@H](O)C[C@@H](O)CC(=O)O)[C@H]21` [Pravastatin sodium] + COC(=O)c1ccc([C@H]2c3[nH]c4ccccc4c3C[C@H](C(=O)OC)N2C(=O)CCl)cc1 [RSL3], the relative cell viability in the test with HCC1937 was determined as 0.77; in the test on MDA-MB-231 it was 0.606.
Regarding `O=C(Nc1ccccc1)N1CCN(c2nc(-c3ccccc3)ns2)CC1` + COC(=O)c1ccc([C@H]2c3[nH]c4ccccc4c3C[C@H](C(=O)OC)N2C(=O)CCl)cc1 [RSL3], the values for the relative cell viability in the test with HCC1937 and with MDA-MB-231 were 0.281 and 0.406, respectively.
As to `CC(C)CCC[C@@H](C)[C@H]1CC[C@H]2[C@@H]3CC=C4C[C@@H](O)CC[C@]4(C)[C@H]3CC[C@]12C` [Cholesterol] + COC(=O)c1ccc([C@H]2c3[nH]c4ccccc4c3C[C@H](C(=O)OC)N2C(=O)CCl)cc1 [RSL3], the figures for the relative cell viability with HCC1937 and with MDA-MB-231 were 0.8 and 0.611, respectively.
As for `COc1ccc(-c2c[nH]c3nccc(-c4ccsc4)c23)c(OC)c1` + COC(=O)c1ccc([C@H]2c3[nH]c4ccccc4c3C[C@H](C(=O)OC)N2C(=O)CCl)cc1 [RSL3], the relative cell viability came out at 0.403 with HCC1937 and 0.665 in the test on MDA-MB-231.
In the same order, the values of `CCCc1c(OCCCOc2ccc(OCC(=O)O)cc2)ccc(C(C)=O)c1O` + COC(=O)c1ccc([C@H]2c3[nH]c4ccccc4c3C[C@H](C(=O)OC)N2C(=O)CCl)cc1 [RSL3] are 0.556 and 0.757.
On the same counts, the results for `CC(C)(Oc1ccc(C(=O)c2ccc(Cl)cc2)cc1)C(=O)O` [Choline Fenofibrate] + COC(=O)c1ccc([C@H]2c3[nH]c4ccccc4c3C[C@H](C(=O)OC)N2C(=O)CCl)cc1 [RSL3] are 0.469 and 0.692.
With `CCOc1cc(CC(=O)N[C@@H](CC(C)C)c2ccccc2N2CCCCC2)ccc1C(=O)O` [Repaglinide] + COC(=O)c1ccc([C@H]2c3[nH]c4ccccc4c3C[C@H](C(=O)OC)N2C(=O)CCl)cc1 [RSL3], the relative cell viability worked out at 0.598 in the test on HCC1937 and 0.656 in the test with MDA-MB-231.
For the molecule `CC(C)(O)c1ccccc1CC[C@@H](SCC1(CC(=O)O)CC1)c1cccc(/C=C/c2ccc3ccc(Cl)cc3n2)c1` [Montelukast] + COC(=O)c1ccc([C@H]2c3[nH]c4ccccc4c3C[C@H](C(=O)OC)N2C(=O)CCl)cc1 [RSL3], the relative cell viability was determined as 0.589 in the test on HCC1937 and 0.484 in the test with MDA-MB-231.
In the case of `C[C@H](CCOc1cccc(CC(=O)O)c1)N(Cc1cccc(C(F)(F)F)c1Cl)CC(c1ccccc1)c1ccccc1` [RGX-104 free Acid] + COC(=O)c1ccc([C@H]2c3[nH]c4ccccc4c3C[C@H](C(=O)OC)N2C(=O)CCl)cc1 [RSL3], the relative cell viability in the test with HCC1937 was found to be 0.333; with MDA-MB-231 it was 0.561.
In the same order, the values of `O=C(c1ccc(NS(=O)(=O)c2cccc3cccnc23)cc1)N1CCN(CC2CC2)CC1` [Mitapivat] + COC(=O)c1ccc([C@H]2c3[nH]c4ccccc4c3C[C@H](C(=O)OC)N2C(=O)CCl)cc1 [RSL3] are 0.558 and 0.654.
On the same counts, the results for `O=S(=O)(c1ccccc1)N(CC(F)(F)F)c1ccc(C(O)(C(F)(F)F)C(F)(F)F)cc1` + COC(=O)c1ccc([C@H]2c3[nH]c4ccccc4c3C[C@H](C(=O)OC)N2C(=O)CCl)cc1 [RSL3] are 0.36 and 0.638.
On to `Cc1cc(SCc2sc(-c3ccc(C(F)(F)F)cc3)nc2C)ccc1OCC(=O)O` + COC(=O)c1ccc([C@H]2c3[nH]c4ccccc4c3C[C@H](C(=O)OC)N2C(=O)CCl)cc1 [RSL3], for which the relative cell viability with HCC1937 worked out at 0.339; with MDA-MB-231, 0.554.
Consider `COc1cc(N(C)C)cc(CN(C)CCc2ccc([N+](=O)[O-])cc2)c1O` [CDC25 Phosphatase Inhibitor I] + COC(=O)c1ccc([C@H]2c3[nH]c4ccccc4c3C[C@H](C(=O)OC)N2C(=O)CCl)cc1 [RSL3], for which the relative cell viability with HCC1937 was found to be 0.454; in the test with MDA-MB-231 it was 0.886.
Turning to `CN(C(=O)n1cnc(-c2ccc[n+]([O-])c2)c1)C1CCCCC1` + COC(=O)c1ccc([C@H]2c3[nH]c4ccccc4c3C[C@H](C(=O)OC)N2C(=O)CCl)cc1 [RSL3], the values for the relative cell viability with HCC1937 and in the test with MDA-MB-231 were 0.292 and 0.526, respectively.
In the same order, the values of `COc1ccc2c(c1)CCC1C2CCC2(C)C(NCCCCCCN3C(=O)C=CC3=O)CCC12` (centres undefined) + COC(=O)c1ccc([C@H]2c3[nH]c4ccccc4c3C[C@H](C(=O)OC)N2C(=O)CCl)cc1 [RSL3] are 0.243 and 0.36.
As to `CC(C)(CCCCCC(O)CCCCCC(C)(C)C(=O)O)C(=O)O` + COC(=O)c1ccc([C@H]2c3[nH]c4ccccc4c3C[C@H](C(=O)OC)N2C(=O)CCl)cc1 [RSL3], the results for the relative cell viability with HCC1937 and in the test with MDA-MB-231 were 0.288 and 0.337, respectively.
As for `CC(C)OC(=O)C(C(=O)OC(C)C)=C1SC=CS1` [Malotilate] + COC(=O)c1ccc([C@H]2c3[nH]c4ccccc4c3C[C@H](C(=O)OC)N2C(=O)CCl)cc1 [RSL3], the relative cell viability in the test on HCC1937 came to 0.337; with MDA-MB-231, 0.547.
